The list is not random: actives were taken first. Their share in the collection is about 6%.
D3 antag: qHTS of D3 Dopamine Receptor Antagonist: qHTS | D3R cells, DiscoveRx beta-arrestin luminescence, antagonist mode; stronger effect = lower value | 360,000 compounds, 2.5% hits | max response, negative = inhibition, %; in the data active means max response below about -50%; inconclusive means no clear call, values can overlap the other calls; further: on the % scale 0 is the no-effect control and ±100 the full control effect
Target sequence (P35462 whole entry, looked up): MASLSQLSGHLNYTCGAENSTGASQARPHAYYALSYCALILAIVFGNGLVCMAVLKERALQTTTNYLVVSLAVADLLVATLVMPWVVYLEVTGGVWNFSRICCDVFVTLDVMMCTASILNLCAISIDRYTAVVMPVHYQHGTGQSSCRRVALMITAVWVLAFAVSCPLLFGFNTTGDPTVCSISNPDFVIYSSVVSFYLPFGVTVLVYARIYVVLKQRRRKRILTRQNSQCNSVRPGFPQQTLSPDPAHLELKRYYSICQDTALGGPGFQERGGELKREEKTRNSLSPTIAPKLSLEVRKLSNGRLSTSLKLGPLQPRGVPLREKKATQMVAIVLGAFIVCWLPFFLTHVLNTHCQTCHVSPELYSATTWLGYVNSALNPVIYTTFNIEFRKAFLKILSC
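Cells plated overnight at 1500 cells/well, then exposed to library compounds with dopamine controls for 90 minutes at 37 degrees C. DiscoveRx reagent added for 30–60 minutes at room temperature; luminescence read, quantitative HTS format.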
Chronic BCR inh: qHTS Assay to Find Inhibitors of Chronic Active B-Cell Receptor Signaling | Potency, µM (doses to about 46.1 µM), for the others: at the top dose activity change, negative = inhibition, usual class: inhibitors | 340,000 compounds, 0.05% hits | ABC-DLBCL IkBa-CBG/CBR reporter, luminescence ratio, 4 h; active means well fitted inhibition curve with a large enough effect in the signal ratio, with a control signal flat, not every such curve was filed as active; inconclusive means small, poorly fitted or top-dose-only effect, or effect the other way, or a change in a side signal; the % refers to the signal ratio;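 further: potency means the concentration at half of the fitted maximal effect; plate controls were basal doxycycline-induced cells for no effect and cells given 10 µM MG132 for full effect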
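Compounds up to 46 uM were incubated four hours with TMD8 cells whose green CBG68 luciferase is fused to IkappaBalpha; red CBR luminescence normalised the signal, and concentration-effect curves were fitted to fusion, red and ratio data.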
D1 antagonist: Antagonist of Human D 1 Dopamine Receptor: qHTS | D(1A) dopamine receptor (Homo sapiens), P21728 | AID 504652, 2011 | HEK293 TREx D1 cells, calcium flux, dopamine EC80; stronger effect = lower value | activity change, negative = inhibition, % at 10 µM | 360,000 compounds, 3.2% hits; in the data active means activity change below about -30%; further: on the % scale 0 is the no-effect control and ±100 the full control effect
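Using tetracycline-induced force-coupled D1 Hek293 cells and a calcium dye, signals were followed for 180 s after compound, then for 180 s after EC80 dopamine, to detect inhibitors.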
D1 PAM: Potentiators of Human D1 Dopamine Receptor: qHTS | HEK293 TREx D1 cells, calcium flux, dopamine EC20 potentiation | potentiation, % at 10 µM | 360,000 compounds, 0.036% hits | AID 504651, 2011; in the data active means potentiation above about 30%; further: 0% is about no effect
D1 agonist: Allosteric Agonists of the Human D1 Dopamine Receptor: qHTS; D(1A) dopamine receptor (Homo sapiens), P21728; HEK293 T-REx D1 cells, calcium flux, agonist mode; activation, % at 2 µM; 360,000 compounds, 1% hits; AID 504660, 2011; in the data active means activation above about 30%; further: 0% is about no effect
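Agonism was scored from calcium flux recorded over 180 s (1 read/s) after pintool compound addition, following a 10-cycle baseline. Cells were inducible force-coupled HEK293 TREx D1, plated overnight at 30 C and loaded with no-wash calcium dye.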
DRD3 agonist: qHTS of D3 Dopamine Receptor Agonist: qHTS; D(3) dopamine receptor (Homo sapiens), P35462; AID 652048, 2013; max activation, %; 410,000 compounds, 0.58% hits; D3R DiscoveRx beta-arrestin cells, luminescence, 90 min; in the data active means max activation above about 30%; further: 0% is about no effect
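Agonist mode: compounds and dopamine controls were applied to plated cells for 90 min at 37 degrees C after an overnight attachment at 1500 cells/well. Luminescent read-out followed 30 - 60 minutes at room temperature with DiscoveRx detection reagent.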
Active calls of the source: *.

How did O=C(NCCN1CCN(c2ccccc2F)CC1)C1CC(=O)N(C2CCCC2)C1 (configuration not stated) do in these assays?
D3 antag: -66*; Chronic BCR inh: inconclusive; DRD3 agonist: -9

Results for O=C(Oc1ccc(Nc2ncnc3ccccc23)cc1)c1cccnc1 ?
D3 antag: 9; Chronic BCR inh: -19%; D1 antagonist: -47*; D1 PAM: -3; D1 agonist: -1; DRD3 agonist: 0

What do the screens show for `COc1ccc(CNCCCSc2ncccn2)cc1OC`?
D3 antag: -65*; Chronic BCR inh: 0%; D1 antagonist: 8; D1 PAM: -2; D1 agonist: 6; DRD3 agonist: -9

How did OCC1(Cc2ccc(F)cc2)CCCN(Cc2ccc(F)cc2Cl)C1 (configuration not stated) do in these assays?
D3 antag: -61*; Chronic BCR inh: 1%; D1 antagonist: 9; D1 PAM: -4; D1 agonist: 7; DRD3 agonist: -11

How did O=C(CN1C(=O)NC2(CCCC2)C1=O)Nc1cc(Cl)ccc1N1CCCCC1 do in these assays?
D3 antag: -8; Chronic BCR inh: 0%; D1 antagonist: 2; D1 PAM: 0; D1 agonist: 42*; DRD3 agonist: 1

How did CCn1nc(C)c(CCN(C)C(=O)Nc2cc(Cl)c(OC)cc2OC)c1C do in these assays?
D1 antagonist: -13; D1 PAM: -1; D1 agonist: 1; DRD3 agonist: 4

How did Cc1nc(-c2cccnc2)sc1C(=O)Nc1cccc(C(F)(F)F)c1 do in these assays?
D3 antag: 20; Chronic BCR inh: inconclusive; D1 antagonist: 4; D1 PAM: -3; D1 agonist: 2; DRD3 agonist: -3

Results for N#Cc1ccccc1OCCCNC1CCCC1 ?
D3 antag: -80*; Chronic BCR inh: 0%; D1 antagonist: 11; D1 PAM: -4; D1 agonist: 9; DRD3 agonist: -4

How did CCNC(=O)C1(C)CCCN1C(=O)c1ccc2c(c1)OCO2 (configuration not stated) do in these assays?
D3 antag: 6; DRD3 agonist: 87*

Results for CCOc1ccccc1Nc1nnc(-c2cc3cc(OC)ccc3oc2=O)s1 ?
Chronic BCR inh: inconclusive; D1 antagonist: -15; D1 PAM: -3; D1 agonist: 56*; DRD3 agonist: 20

What do the screens show for `O=C(Nc1nc(-c2ccccc2)cs1)c1cccc([N+](=O)[O-])c1`?
D3 antag: -69*; Chronic BCR inh: inconclusive; D1 antagonist: -26; D1 PAM: -8; D1 agonist: 6; DRD3 agonist: -8

Results for CC1CN(C(=O)Nc2ccc(C(=O)NCc3ccccc3F)cc2)c2ccccc2S1 (configuration not stated) ?
D1 antagonist: 7; D1 PAM: -2; D1 agonist: 9; DRD3 agonist: -12

Results for CN1/C(=C/C=C(C#N)C#N)C=Cc2ccccc21 ?
D3 antag: inconclusive; Chronic BCR inh: -3%; D1 antagonist: -21; D1 PAM: -6; D1 agonist: 14; DRD3 agonist: -9

Results for COc1cccc(-c2ccc(NC(=O)C3CCCN(CCCn4nc(C)cc4C)C3)cc2)c1 (configuration not stated) ?
D3 antag: 5; Chronic BCR inh: inconclusive; D1 antagonist: -21; D1 PAM: -7; D1 agonist: 41*; DRD3 agonist: -2

What do the screens show for `CCCCn1nnnc1C(c1cc2ccccc2o1)N(Cc1ccccc1)Cc1ccccc1` (configuration not stated)?
D3 antag: 3; DRD3 agonist: 4

How did CC(=O)c1c(C)[nH]c(C(=O)Nc2cccc(C(F)(F)F)c2)c1C do in these assays?
D3 antag: 0; Chronic BCR inh: -1%; D1 antagonist: -33*; D1 PAM: -10; D1 agonist: 14; DRD3 agonist: -28

How did Cn1nnnc1Sc1ncnc2scc(-c3ccc4ccccc4c3)c12 do in these assays?
D1 antagonist: -13; D1 PAM: -5; D1 agonist: 10

Results for COc1ccc(-c2nc(C)c(CCNC(=O)c3cc(OC)c(OC)c(OC)c3)s2)cc1OC ?
D1 antagonist: -8; D1 PAM: 2; D1 agonist: 0; DRD3 agonist: 7

Results for O=C(O)CCC(=O)N1CCN(c2cccc(Cl)c2)CC1 ?
D3 antag: -63*; Chronic BCR inh: -2%; D1 antagonist: 4; D1 PAM: -5; D1 agonist: 4; DRD3 agonist: -3

What do the screens show for `COc1ccc(CCNc2oc(-c3ccc(C)cc3)nc2C#N)cc1OC`?
D3 antag: -15; Chronic BCR inh: -1%; D1 antagonist: 52; D1 PAM: -6; D1 agonist: 11; DRD3 agonist: 4

How did COc1ccc(OCC(O)Cn2c(=N)n(CCN3CCCCC3)c3ccccc32)cc1 (configuration not stated) do in these assays?
D3 antag: -8; Chronic BCR inh: inconclusive; D1 antagonist: 12; D1 PAM: -2; D1 agonist: 0; DRD3 agonist: 1

How did OC[C@@H]1CN(CCN2CCOCC2)C[C@H](n2cnc3c(N4CCCC4)ncnc32)O1 do in these assays?
D3 antag: 0; DRD3 agonist: 3

Results for Cc1cc(C)c2oc(-c3cccc(NC(=O)c4ccc(F)cc4)c3)nc2c1 ?
D3 antag: 0; Chronic BCR inh: -19%; D1 antagonist: -1; D1 PAM: 0; D1 agonist: 2; DRD3 agonist: -5

How did COC(=O)c1ccc(C)c(NC(=O)CCSc2ccc(Cl)cc2)c1 do in these assays?
D3 antag: 1; Chronic BCR inh: inconclusive; D1 antagonist: -11; D1 PAM: 8; D1 agonist: 15; DRD3 agonist: 1

How did O=C(NCc1ccccn1)c1cc(-c2ccccc2Cl)nc2ccccc12 do in these assays?
D3 antag: 8; Chronic BCR inh: 0%; D1 antagonist: -32*; D1 PAM: 0; D1 agonist: 1; DRD3 agonist: 3

What do the screens show for `Cc1cccc(C(=O)Nc2nc(-c3ccc(Br)cc3)ns2)c1`?
D1 antagonist: -4; D1 PAM: 0; D1 agonist: 0; DRD3 agonist: 6

Results for CCC(=O)NC(c1ccc(F)cc1)c1cc(Cl)c2cccnc2c1O (configuration not stated) ?
D1 antagonist: -7; D1 PAM: 6; D1 agonist: 8

Results for O=S(=O)(c1ccc(SCCOc2cccc(Br)c2)nc1)N1CCCC1 ?
D3 antag: 14; Chronic BCR inh: inconclusive; D1 antagonist: -15; D1 PAM: 2; D1 agonist: 18; DRD3 agonist: 3
